In ChEMBL document CHEMBL2218924, “A broad activity screen in support of a chemogenomic map for kinase signalling research and drug discovery” (Biochem J, 2013):

Key:
[1] = biological target: Calcium/calmodulin-dependent protein kinase type 1 (Homo sapiens) (UniProt Q14012); conditions: at 1 µM
[2] = biological target: Calcium/calmodulin-dependent protein kinase type 1 (Homo sapiens) (UniProt Q14012); conditions: at 10 µM
[3] = biological target: Calcium/calmodulin-dependent protein kinase type II subunit beta (Homo sapiens) (UniProt Q13554); conditions: at 1 µM
[4] = biological target: Calcium/calmodulin-dependent protein kinase type II subunit beta (Homo sapiens) (UniProt Q13554); conditions: at 10 µM
[5] = biological target: Calcium/calmodulin-dependent protein kinase type II subunit gamma (Homo sapiens) (UniProt Q13555); conditions: at 1 µM
[6] = biological target: Calcium/calmodulin-dependent protein kinase type II subunit gamma (Homo sapiens) (UniProt Q13555); conditions: at 10 µM
[7] = biological target: Calcium/calmodulin-dependent protein kinase type II subunit delta (Homo sapiens) (UniProt Q13557); conditions: at 1 µM
[8] = biological target: Calcium/calmodulin-dependent protein kinase type II subunit delta (Homo sapiens) (UniProt Q13557); conditions: at 10 µM
[9] = biological target: T1, Calcium/calmodulin-dependent protein kinase type IV (Homo sapiens) (UniProt Q16566); conditions: at 1 µM
T1 sequence (whole entry): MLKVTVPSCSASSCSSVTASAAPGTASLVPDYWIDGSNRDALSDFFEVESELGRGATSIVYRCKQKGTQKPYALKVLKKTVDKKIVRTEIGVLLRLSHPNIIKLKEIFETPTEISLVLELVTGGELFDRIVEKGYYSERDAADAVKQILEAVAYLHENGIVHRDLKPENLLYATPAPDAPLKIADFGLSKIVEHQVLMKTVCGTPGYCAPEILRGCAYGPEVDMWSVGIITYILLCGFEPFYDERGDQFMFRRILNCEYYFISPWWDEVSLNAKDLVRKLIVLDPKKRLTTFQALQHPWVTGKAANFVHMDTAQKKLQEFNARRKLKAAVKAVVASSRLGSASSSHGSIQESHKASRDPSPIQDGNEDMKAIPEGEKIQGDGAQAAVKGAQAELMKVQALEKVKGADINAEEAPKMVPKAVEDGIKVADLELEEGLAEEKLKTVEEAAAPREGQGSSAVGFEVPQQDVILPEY

[10] = biological target: T1, Calcium/calmodulin-dependent protein kinase type IV (Homo sapiens); conditions: at 10 µM

Calcium/calmodulin-dependent protein kinase type II subunit beta (Homo sapiens), sequence (Q13554 whole entry): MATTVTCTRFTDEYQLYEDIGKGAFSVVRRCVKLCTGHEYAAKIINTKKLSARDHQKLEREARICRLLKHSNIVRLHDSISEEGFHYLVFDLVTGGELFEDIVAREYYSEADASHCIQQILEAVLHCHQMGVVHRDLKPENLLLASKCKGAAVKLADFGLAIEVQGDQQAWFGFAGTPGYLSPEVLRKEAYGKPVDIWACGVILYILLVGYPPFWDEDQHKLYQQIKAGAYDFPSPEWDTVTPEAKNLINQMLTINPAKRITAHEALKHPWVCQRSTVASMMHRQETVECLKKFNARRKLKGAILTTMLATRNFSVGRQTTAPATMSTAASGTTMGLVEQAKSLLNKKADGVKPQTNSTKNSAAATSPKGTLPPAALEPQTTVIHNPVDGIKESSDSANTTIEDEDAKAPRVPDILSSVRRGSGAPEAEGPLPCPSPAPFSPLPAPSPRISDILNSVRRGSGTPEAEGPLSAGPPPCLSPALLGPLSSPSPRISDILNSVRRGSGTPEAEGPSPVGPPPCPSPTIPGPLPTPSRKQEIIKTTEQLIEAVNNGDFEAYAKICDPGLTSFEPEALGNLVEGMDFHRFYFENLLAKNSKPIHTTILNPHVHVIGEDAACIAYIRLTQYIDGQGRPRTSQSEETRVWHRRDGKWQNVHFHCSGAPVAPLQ
Calcium/calmodulin-dependent protein kinase type 1 (Homo sapiens), sequence (Q14012 whole entry, looked up): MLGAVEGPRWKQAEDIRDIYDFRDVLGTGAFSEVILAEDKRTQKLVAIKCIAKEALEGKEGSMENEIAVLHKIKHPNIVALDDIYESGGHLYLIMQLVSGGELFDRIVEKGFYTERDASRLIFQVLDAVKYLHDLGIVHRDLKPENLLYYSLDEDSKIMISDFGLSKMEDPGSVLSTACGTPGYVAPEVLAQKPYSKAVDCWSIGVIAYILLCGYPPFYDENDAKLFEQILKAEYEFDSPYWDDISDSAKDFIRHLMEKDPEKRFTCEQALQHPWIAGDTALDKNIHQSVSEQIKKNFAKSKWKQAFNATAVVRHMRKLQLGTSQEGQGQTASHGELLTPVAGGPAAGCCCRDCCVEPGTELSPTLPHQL
Calcium/calmodulin-dependent protein kinase type II subunit gamma (Homo sapiens), sequence (Q13555 whole entry): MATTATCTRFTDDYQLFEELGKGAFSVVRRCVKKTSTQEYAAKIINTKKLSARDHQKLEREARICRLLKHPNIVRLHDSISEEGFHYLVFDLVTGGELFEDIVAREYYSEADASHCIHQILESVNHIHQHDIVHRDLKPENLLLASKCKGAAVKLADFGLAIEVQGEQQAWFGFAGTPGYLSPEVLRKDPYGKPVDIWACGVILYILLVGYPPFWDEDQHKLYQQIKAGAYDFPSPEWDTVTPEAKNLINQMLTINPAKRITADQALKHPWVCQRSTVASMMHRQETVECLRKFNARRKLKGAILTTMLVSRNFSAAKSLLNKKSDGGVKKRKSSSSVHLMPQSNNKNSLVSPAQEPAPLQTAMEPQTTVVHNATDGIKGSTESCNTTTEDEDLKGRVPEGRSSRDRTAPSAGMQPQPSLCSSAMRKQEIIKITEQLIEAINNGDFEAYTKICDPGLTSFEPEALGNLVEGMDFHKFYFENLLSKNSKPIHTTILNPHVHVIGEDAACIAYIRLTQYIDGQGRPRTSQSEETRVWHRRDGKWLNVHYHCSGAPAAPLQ
Calcium/calmodulin-dependent protein kinase type II subunit delta (Homo sapiens), sequence (Q13557 whole entry): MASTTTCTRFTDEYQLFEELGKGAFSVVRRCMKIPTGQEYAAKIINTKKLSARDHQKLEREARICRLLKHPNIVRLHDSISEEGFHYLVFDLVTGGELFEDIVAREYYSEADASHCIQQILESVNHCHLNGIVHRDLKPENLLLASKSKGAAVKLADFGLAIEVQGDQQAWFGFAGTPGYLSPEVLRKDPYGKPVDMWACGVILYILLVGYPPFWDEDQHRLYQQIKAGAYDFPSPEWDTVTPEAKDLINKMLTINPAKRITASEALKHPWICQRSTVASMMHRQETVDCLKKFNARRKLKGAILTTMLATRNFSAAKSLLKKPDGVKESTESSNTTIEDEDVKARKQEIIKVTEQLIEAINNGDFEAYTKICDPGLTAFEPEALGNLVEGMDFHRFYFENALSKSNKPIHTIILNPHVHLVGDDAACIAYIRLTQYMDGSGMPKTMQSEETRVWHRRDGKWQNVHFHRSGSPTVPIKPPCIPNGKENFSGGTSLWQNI

Compound | residual activity [1] | residual activity [2] | residual activity [3] | residual activity [4] | residual activity [5] | residual activity [6] | residual activity [7] | residual activity [8] | residual activity [9] | residual activity [10]
O=c1[nH]c2ccccc2n1C1CCN(Cc2ccc(-c3nc4cc5[nH]cnc5cc4nc3-c3ccccc3)cc2)CC1 | 103% | -5% | 94% | 6% | 104% | 16% | 102% | 2% | 130% | 49%
COc1ccc2c(c1)/C(=C/c1cnc[nH]1)C(=O)N2 | – | 77% | – | – | 49% | 10% | 42% | 8% | – | –
CN[C@@H]1C[C@H]2O[C@@](C)([C@@H]1OC)n1c3ccccc3c3c4c(c5c6ccccc6n2c5c31)C(=O)NC4 | – | – | – | 0% | – | – | – | – | – | –
CC(C)[C@H](CO)Nc1nc(Nc2cccc(Cl)c2)c2ncn(C(C)C)c2n1 | 93% | 78% | 95% | 68% | 100% | 42% | 99% | 46% | – | 60%
COc1cc(OC)c(/C=C2\C(=O)Nc3ccccc32)c(OC)c1 | 96% | 82% | 102% | 76% | 105% | 96% | 107% | 89% | – | 101%
c1cc(-c2cnn3cc(-c4ccc(OCCN5CCCCC5)cc4)cnc23)ccn1 | – | 61% | 48% | 8% | 39% | 7% | 40% | 6% | – | 87%
CCn1cnc2c(Nc3cccc(Cl)c3)nc(N[C@@H]3CCCC[C@@H]3N)nc21 | 84% | 27% | 93% | 45% | 43% | 10% | 44% | 10% | 77% | 17%
CCc1nc(-c2ccc(OC)cc2)[nH]c1-c1ccncc1 | 108% | 101% | – | 76% | – | – | 110% | 80% | – | –
COc1cc2ncnc(Nc3ccc(OCc4ccccc4)cc3)c2cc1OC | 92% | 57% | 106% | 95% | 109% | 93% | 100% | 83% | 92% | 91%
CC(C)(C)c1cc(C=C(C#N)C#N)cc(Br)c1O | 121% | 105% | – | – | 102% | 55% | 104% | 46% | 115% | 83%
COC(=O)[C@@]1(O)C[C@H]2O[C@]1(C)n1c3ccccc3c3c4c(c5c6ccccc6n2c5c31)C(=O)NC4 | 6% | 1% | 0% | -1% | 1% | 0% | 0% | 1% | 24% | 11%
C[S+]([O-])c1ccc(-c2nc(-c3ccc(F)cc3)c(-c3ccncc3)[nH]2)cc1 (stereo not given) | 115% | 99% | 114% | 98% | 103% | 100% | 108% | 89% | 113% | 98%
COc1ccc2c(c[n+](C)c3c4cc5c(cc4ccc23)OCO5)c1OC | – | 86% | 80% | 55% | – | 70% | – | 85% | – | 69%
O=[N+]([O-])/C=C/c1ccc2c(c1)OCO2 | 108% | 84% | 90% | 84% | 107% | 100% | 109% | 97% | 132% | 14%
N/C(=N\[N+](=O)[O-])N/N=C\c1ccc(-c2cccc([N+](=O)[O-])c2)o1 | 93% | 49% | 92% | 76% | 91% | 53% | – | – | – | –
O=C1Nc2ccc3ncsc3c2/C1=C/c1c[nH]cn1 | 72% | 22% | 13% | 3% | 21% | -1% | 18% | 4% | 80% | 24%
O=C1c2ccccc2-c2nc3nnnn3nc21 | 107% | 100% | 105% | – | – | 105% | 104% | 103% | 122% | 113%
O=C1NC(=O)c2c1c1c3ccccc3n3c1c1c2c2ccccc2n1C1CCC3O1 | 63% | 48% | 32% | 32% | 0% | 1% | -1% | 5% | 90% | 100%
